Several values for one entry are separate records, joined by “and”; a condition that tells them apart may be missing. Equal entries are not always repeated. Inconclusive results are not listed. Activity calls are given as the source filed them. The call rests on the fitted dose curve.
Potency means the concentration at half of the fitted maximal effect.

The assay is described as follows: qHTS assay for small molecule disruptors of the mitochondrial membrane potential - 1 hr assay (AID 651754). Further: nearly all actives have a fitted effect of over 35% in size. To be noted: series mostly up to 92.2 µM. Summed up:
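Read-out: dye fluorescence at 490 nm ex/535 nm em (monomers) and 540 nm ex/590 nm em (aggregates) in HepG2 cells. Compound exposure 1 hr at 37C, followed by 30 min dye loading.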
In general terms: qHTS replaces the single test concentration by a dilution series.
For `Nc1ccc(Cl)cc1N`, the Potency is 8.41 µM (active).

Regarding `Nc1ccc(Cl)cc1`, the Potency result was “inactive”.

As for `O=[N+]([O-])c1c2ccccc2cc2ccccc12`, the Potency is 11.9 µM (active).

With `Cc1cc(O)ccc1Cl`, the Potency result is “inactive”.

Turning to `CC(C)(O)C(=O)Nc1ccc([N+](=O)[O-])c(C(F)(F)F)c1`, the Potency was 29.8 µM (active).

For `O=[N+]([O-])c1cc([N+](=O)[O-])c2ccccc2c1`, the Potency was 33.5 µM (active).

In the case of `Nc1ccc(Sc2ccc(N)cc2)cc1`, the Potency result was “inactive”.

For the compound `Nc1cccc2c(N)cccc12`, the Potency is 2.98 µM (active).

Consider `CN(C)NC(=O)CCC(=O)O`, for which the Potency result is “inactive”.

On to `COC(C)(C)CCCC(C)C/C=C/C(C)=C/C(=O)OC(C)C` (stereo not given), for which the Potency result was “inactive”.

`CC(=O)[O][Hg][c]1ccccc1`: the Potency was 16.8 µM (active).

`O=[N+]([O-])c1c(Cl)c(Cl)cc(Cl)c1Cl`: the Potency result was “inactive”.

Turning to `CCCCC(CC)COC(=O)c1ccccc1C(=O)OCC(CC)CCCC` (stereo not given), the Potency result was “inactive”.

As to `COc1ccc(C(c2ccc(OC)cc2)C(Cl)(Cl)Cl)cc1`, the Potency was 23.7 µM (active) and 37.6 µM (active).

With `CC(C)(c1ccc(O)cc1)c1ccc(O)cc1`, the Potency is 26.6 µM (active) and 13.3 µM (active).

The values above are taken from PubChem BioAssay (NCATS).
